Source: PubChem BioAssay (SRMLSC)
Rows were chosen to be rich in hits. Some 6.5% of all compounds tested hit in one or more screens of this group.
Spn PMK inh: S. pneumoniae PMK inhibitors, primary screen, biochemical, mevalonate pathway, pilot trial included; phosphomevalonate kinase (Streptococcus pneumoniae D39); purified PMK, PK/LDH-coupled NADH absorbance 340 nm; inhibition, % at 10 µM; 0.49% of 65,000 active;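 active means top-ranked compounds by inhibition in the single 10 µM screen, taking a fixed number of the strongest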;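 further: 0% = full reaction with DMSO carrier and 100% = background rate without enzyme reaction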
Spn MK inh: S. pneumoniae MK inhibitors, primary screen, biochemical, PK/LDH-coupled NADH absorbance | mevalonate kinase [Streptococcus pneumoniae D39] | purified MK, PK/LDH-coupled NADH absorbance 340 nm | inhibition, % at 10 µM | 0.48% of 65,000 active | AID 555, 2006;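 active means ranked among the strongest by inhibition in the single 10 µM screen, a fixed top-ranked set picked for dose follow-up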
Fluor 339 460: intrinsic fluorescence of library compounds, ex339/em460 – biochemical, MLSMR library, data from DPM-DC assay, artefact control, profiling panel; compound autofluorescence, ex339/em460 nm, NADH buffer; stronger effect = higher value; 1 = no-compound wells, NADH background; fluorescence fold increase at 10 µM; 5.5% of 65,000 active; AID 709, 2007;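 active means at 10 µM, mean starting fluorescence two-fold or more over control wells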;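 further: signal is the first read of a kinetic run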
NADH enzymes: inhibitors of PK/LDH coupling enzymes, profiling panel, artefact control, biochemical, MLSMR library | IC50, µM (series often up to 10 µM), without a hit: at the highest dose inhibition | AID 774, 2007 | coupled PK/LDH NADH assays, four targets | 0.02% of 65,000 active;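 active means single-dose screening hits from any of four coupled enzyme assays that gave an IC50 when retested across doses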;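 further: the DPM-DC format reads NADH fluorescence rather than 340 nm absorbance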
Abs 340nm: compound light absorbance at 340 nm, profiling panel, artefact control, biochemical, MLSMR library, data from PS, PMK, MK assays; 65,000 tested, under 10 active; compound absorbance at 340 nm, fold over control; fold change at 10 µM;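 active means at 10 µM dose, initial 340 nm absorbance at least 2 fold that of control wells; inactive means change under 2 fold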;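 further: initial absorbance extrapolated from kinetic A340 decline of NADH oxidation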
Spn DPM-DC inh: S. pneumoniae DPM-DC inhibitors, primary screen, biochemical, PK/LDH-coupled NADH fluorescence; purified DPM-DC; 0.49% of 65,000 active; AID 556, 2006; diphosphomevalonate decarboxylase (Streptococcus pneumoniae D39); calls only at 10 µM;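 active means the 320 compounds with the highest percent inhibition in the single-dose primary screen, excluding strongly autofluorescent ones, cut at about 32% in these data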;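 further: kinetic rate of NADH fluorescence loss reporting ADP formed by the decarboxylase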
Active calls of the source: *; i = inactive; x = not tested or not shown; + = active, no number.

SMILES	Spn PMK inh	Spn MK inh	Fluor 339 460	NADH enzymes	Abs 340nm	Spn DPM-DC inh
COc1ccc(N(CC(=O)Nc2cc(OC)ccc2OC)S(C)(=O)=O)cc1	0.0	51.0*	1.15	17.0%	1.03	i
CCN(CC)CCCN1C(=O)C(O)=C(C(=O)c2cc3cccc(OC)c3o2)C1c1ccncc1 (stereo not given)	6.0	1.0	1.13	2.0%	1.14	i
CCOC(=O)c1cc2c(=O)n3cc(C)ccc3nc2n(Cc2cccnc2)c1=N	0.0	3.0	2.13*	2.0%	1	x
Cc1cc(=O)oc2c(CN(C)Cc3ccccc3)c(O)ccc12	2.0	10.0	3.62*	6.0%	1.22	x
Cc1nc2c(=O)n(C)c(=O)[nH]c2n1Cc1ccccc1	9.0	0.0	1.4	4.0%	0.99	i
O=C(COC(=O)c1cc(-c2ccco2)nc2ccccc12)NCc1ccc2c(c1)OCO2	0.0	9.0	2.08*	2.0%	1.04	x
COc1ccccc1NC(=O)Cn1nnc(-c2ccccc2NC(=O)c2cccs2)n1	15.0	21.0	1.54	12.0%	1.01	i
COc1nc2ccccc2cc1-c1noc(-c2cccnc2)n1	13.0	7.0	1.48	7.0%	1.02	i
O=C(NCCN1CCOCC1)c1ccc(-c2ccccc2)cc1	0.0	16.0	1.08	5.0%	1.07	i
O=C(Nc1ccccn1)c1cccc(S(=O)(=O)N2CCOCC2)c1	6.0	10.0	0.95	7.0%	1.03	i
c1ccc2c(c1)[nH]c1c(N3CCN(C4CCCCC4)CC3)ncnc12	0.0	9.0	2.33*	5.0%	1.06	x
C#CC1(O)CC(C)N(C)C(C)C1 (stereo not given)	8.0	4.0	1.05	3.0%	1	i
O=C(CSc1nnc(-c2ccco2)n1Cc1ccccc1)c1ccc(F)cc1	0.0	8.0	1.1	3.0%	1.03	i
CNC(=O)c1ccc(-c2sc3nc(N4CCOCC4)c4c(c3c2N)CCCC4)o1	9.0	12.0	2.2*	11.0%	1.15	x
Nc1c(C(=O)NC2CCCCC2)c2nc3ccccc3nc2n1/N=C/c1ccco1	13.0	9.0	3.68*	11.0%	1.05	x
CCn1cc(C(=O)NC2CCCC2)c(=O)c2cc(S(=O)(=O)N3CCOCC3)ccc21	12.0	9.0	1.17	7.0%	1.06	i
O=C(Nc1ccc(-c2nc3ccccc3o2)cc1)c1ccc2c(c1)OCO2	6.0	7.0	3.62*	7.0%	1.08	x
N#Cc1c(C(F)(F)F)cc(-c2ccco2)nc1SCc1ccccn1	0.0	4.0	2.09*	2.0%	1.04	x
COC(=O)c1c(C(=O)OC)c2cc(C)ccn2c1Cl	8.0	11.0	3.4*	10.0%	1.1	x
O=C1NC2CCCCC2NC1CC(=O)N1CCN(c2ccccc2)CC1 (stereo not given)	10.0	8.0	1.07	9.0%	1.03	i
Cc1ccc(-c2csc3nnc(SCC(=O)Nc4cccc(C)n4)n23)cc1	8.0	0.0	1.07	4.0%	1.04	i
Cc1cccn2c(=O)c3cc(C#N)c(=NC(=O)c4ccncc4)n(CCCOC(C)C)c3nc12	6.0	0.0	3.62*	3.0%	1.1	x
Cc1occc1C(=O)Nc1sc2c(c1C(N)=O)CCCCC2	2.0	1.0	1.21	2.0%	1.08	i
Cc1ccsc1-c1nc(CSCC(=O)NCc2ccc3c(c2)OCO3)c(C)o1	6.0	6.0	1.21	6.0%	1.03	i
COc1ccc2c(c1OC)C(=O)N1C(C(=O)O)Cc3c([nH]c4ccccc34)C21 (stereo not given)	4.0	1.0	2.17*	4.0%	1.02	i
SMILES	Spn PMK inh	Spn MK inh	Fluor 339 460	NADH enzymes	Abs 340nm	Spn DPM-DC inh
COCCCn1c(=S)[nH]c2ccc(N3CCOCC3)cc2c1=O	15.0	4.0	3.82*	17.0%	1.04	+
C=CCc1c(C)nc2c(C(=O)O)cnn2c1C	14.0	0.0	1.89	5.0%	1.01	i
COc1ccccc1-c1noc(-c2cccnc2)n1	9.0	10.0	1.07	4.0%	0.98	i
Nc1c(C(=O)NC2CCCC2)sc2nc(-c3cccs3)ccc12	5.0	5.0	2.75*	17.0%	1.05	+
c1ccn2c(CNc3ncnc4sccc34)nnc2c1	17.0	0.0	1.03	6.0%	1	i
Cc1ccc(NC(=O)C(C)N2C(=O)c3ccccc3C2=O)cc1 (stereo not given)	11.0	8.0	1.06	6.0%	1.01	i
Cc1c(Cl)cccc1NC(=O)CCN1CCCC(C)C1 (stereo not given)	0.0	0.0	1.12	0.0%	1.06	i
O=c1c2ccccc2c(C=NCCO)c(O)n1-c1ccccc1	0.0	0.0	1.17	0.0%	1.11	i
CCCC(=O)Nc1nc2ccc(OCC)cc2s1	17.0	1.0	1.09	6.0%	1.01	i
CCOc1ccccc1CNc1ccc(N2CCOCC2)c(C(=O)O)c1	0.0	3.0	2.17*	5.0%	1.04	i
CCCn1c(-c2ccccc2)nc2c(=O)n(C)c(=O)[nH]c21	0.0	0.0	2.19*	0.0%	1.05	x
CCCOc1ccc(C2c3c(oc4ccccc4c3=O)C(=O)N2CCCN2CCOCC2)cc1 (stereo not given)	13.0	6.0	1.07	3.0%	1	i
CCOc1ccc2[nH]c(=O)c(CN(Cc3cccs3)Cc3nnnn3C(C)(C)C)cc2c1	7.0	8.0	2.38*	5.0%	1.05	i
Cn1c(=O)c2c(SCC(=O)NCc3ccco3)nc(CC(C)(C)C)nc2n(C)c1=O	0.0	4.0	1.09	1.0%	1.03	i
CCn1nnc(NC(=O)c2ccc(-c3ccc(Cl)cc3)o2)n1	11.0	5.0	2.09*	3.0%	1.03	i
CCn1ncc(Br)c1C(=O)Nc1sc2c(c1C(=O)OC)CCC2	2.0	6.0	2.5*	9.0%	1.07	i
COc1ccc2c(CC(=O)Nc3ccc(OC)c(NS(=O)(=O)c4ccc(F)cc4)c3)coc2c1	14.0	0.0	1.05	5.0%	1.05	i
COc1ccc(-c2cc(C(=O)OCC(=O)N3CCCC3)c3ccccc3n2)cc1	19.0	0.0	2.9*	17.0%	1.03	i
CC1CN(S(=O)(=O)c2cccc(C(=O)OCC(=O)Nc3ccc4c(c3)OCO4)c2)CC(C)O1 (stereo not given)	21.0	0.0	1.02	7.0%	1.01	i
CCCc1cc(C(=O)N2CCN(c3ccccc3C)CC2)cs1	7.0	7.0	1.11	5.0%	1.03	i
CCN1C(=Nc2ccc(Cl)cc2)SC/C1=C\C(=O)OC	5.0	0.0	1.08	2.0%	1.01	i
CCC1CCCCN1C(=O)Cn1c(=O)oc2ccccc21 (stereo not given)	0.0	6.0	1.1	2.0%	1.04	i
COC(=O)c1c(NC(=O)c2ccc(Br)s2)sc2c1CCC2	1.0	7.0	1.72	4.0%	1.14	i
Cc1cc(=O)oc2c(N)c(O)ccc12	0.0	1.0	1.1	3.0%	1.11	i
